Our source for the growth values is PubChem BioAssay (NCI).

The panel holds about 83,000 compounds, 20% with a hit somewhere; the sample as a whole holds those more often.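 96-well plates, one dose, 48 hours. Percent growth reported; active if below 10.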 Unmarked numbers belong to inactive results. The source made the active and inactive calls.

Some test systems named below: NCI-H23 lung; NCI-H226 lung; NCI-H322M lung; HOP-62 NSCLC; NCI-H460 lung; HOP-92 NSCLC; NCI-H522 lung; A549/ATCC NSCLC; 786-0 renal; COLO 205 colon; DU-145 prostate; K-562 leukemia; MALME-3M melanoma; MDA-MB-231 breast; RXF 393 renal; SF-268 CNS; SF-295 CNS; SF-539 CNS; UACC-257 melanoma; M14 melanoma.
Common to all, as to assay: NCI-60 one-dose screen, 48 h (100 = growth as untreated, 0 = no growth, -100 = all killed)
What all share (details): 10 µM unless noted

`OCC1OC(n2cnc3c(Cl)ncnc32)CC1O` (configuration not stated): the growth with NCI-H23 lung is 118%; with NCI-H226 lung, 97.7%; with NCI-H322M lung, 101%; with HOP-62 NSCLC it was 114%; with NCI-H460 lung, 104%; in the assay on HOP-92 NSCLC, 89.5%. The growth with NCI-H522 lung was 101%; in the assay on A549/ATCC NSCLC it was 104%; in the assay with 786-0 renal, 107%; in the assay on COLO 205 colon, 104%; in the assay on DU-145 prostate, 113%; with K-562 leukemia, 103%. Also, the growth was 97.5% in the assay on MALME-3M melanoma; 106% in the assay on MDA-MB-231 breast; 103% in the assay on RXF 393 renal; 99.1% in the assay with SF-268 CNS; 114% in the assay on SF-295 CNS; 96.2% in the assay with SF-539 CNS. Moreover, the growth in the assay on UACC-257 melanoma is 110%; in the assay on M14 melanoma, 104%.
As to `CC(=O)O[C@H]1CC[C@]2(C)[C@H]3CC=C4[C@@H]5[C@H](C)[C@@H](C)CC[C@]5(C(=O)NCCNCCNCCN)CC[C@@]4(C)[C@]3(C)CC[C@H]2C1(C)C`, the growth in the assay on NCI-H23 lung is 94.6%; in the assay with NCI-H226 lung, 90.5%; with NCI-H322M lung, 87.6%; in the assay with HOP-62 NSCLC, 86.2%; in the assay on NCI-H460 lung it was 76.8%; with HOP-92 NSCLC it was 55%. Moreover, the growth with NCI-H522 lung was 87.2%; with A549/ATCC NSCLC it was 73.8%; with 786-0 renal it was 84.5%; in the assay with COLO 205 colon, 72.5%; in the assay with DU-145 prostate it was 89.8%; with K-562 leukemia, 12%. The growth with MALME-3M melanoma is 59.3%; in the assay on MDA-MB-231 breast, 78%; in the assay with RXF 393 renal it was 82.7%; in the assay with SF-268 CNS it was 84.1%; in the assay with SF-295 CNS, 101%; in the assay on SF-539 CNS it was 84.4%. Moreover, the growth with UACC-257 melanoma was 98%.
Regarding `O=C1CNCCN1`, the growth in the assay on NCI-H23 lung was 96.4%; in the assay with NCI-H226 lung it was 97.1%; with NCI-H322M lung it was 106%; in the assay on HOP-62 NSCLC it was 114%; in the assay on NCI-H460 lung, 105%; in the assay with HOP-92 NSCLC, 105%. The growth is 90.9% in the assay on NCI-H522 lung; 93.4% in the assay with A549/ATCC NSCLC; 100% with 786-0 renal; 122% in the assay with COLO 205 colon; 107% with DU-145 prostate; 101% with K-562 leukemia. Moreover, the growth was 104% in the assay with MALME-3M melanoma; 97.9% in the assay on MDA-MB-231 breast; 98.5% in the assay with RXF 393 renal; 107% with SF-268 CNS; 97.4% in the assay with SF-295 CNS; 95.8% with SF-539 CNS.
As for `O=C1c2cccc3cccc(c23)C(=O)N1CC#Cc1ccc2c3c(cccc13)C(=O)N(CCN1CCNCC1)C2=O`, the growth is 73.7% in the assay on NCI-H23 lung; 102% in the assay on NCI-H226 lung; 98.6% in the assay with NCI-H322M lung; 110% with HOP-62 NSCLC; 73.1% in the assay with NCI-H460 lung; 87.7% in the assay on HOP-92 NSCLC. Further, the growth in the assay on NCI-H522 lung was 99.8%; in the assay on A549/ATCC NSCLC, 109%; in the assay with 786-0 renal, -2.58% (active); in the assay on COLO 205 colon, 93.5%; in the assay with DU-145 prostate, 99.5%; with K-562 leukemia, -15.3% (active). Moreover, the growth with MALME-3M melanoma was -45% (active); in the assay with MDA-MB-231 breast, 7.95% (active); with RXF 393 renal, 82.9%; in the assay on SF-268 CNS it was 93.8%; with SF-295 CNS it was 94.1%; in the assay with SF-539 CNS, 10.2%. The growth in the assay on UACC-257 melanoma was 104%.
On to `COc1cccc(-c2nn(-c3ccccc3)cc2-c2ccnc(NCCCO)c2)c1`, for which the growth in the assay on NCI-H23 lung was 51.5%; in the assay on NCI-H226 lung, 69.2%; in the assay with NCI-H322M lung, 66%; in the assay on HOP-62 NSCLC, 27.1%; in the assay with NCI-H460 lung, 18.4%; in the assay on HOP-92 NSCLC it was 41.8%. In addition, the growth is 18% in the assay on NCI-H522 lung; 35.1% in the assay with A549/ATCC NSCLC; 48.7% with 786-0 renal; 11.2% in the assay on COLO 205 colon; 63.8% with DU-145 prostate; 8.63% (active) with K-562 leukemia. In addition, the growth was 51.4% with MALME-3M melanoma; 38.4% in the assay on MDA-MB-231 breast; 47.6% in the assay on RXF 393 renal; 53.7% in the assay with SF-268 CNS; 27.1% in the assay with SF-295 CNS; 33.5% with SF-539 CNS.
On to `Cc1ccc(Sc2sc(-c3ccccc3)nc2[P+](c2ccccc2)(c2ccccc2)c2ccccc2)cc1`, for which the growth is -12.2% (active) in the assay with NCI-H23 lung; -3.15% (active) in the assay with NCI-H226 lung; -19.1% (active) in the assay with NCI-H322M lung; -0.272% (active) in the assay on HOP-62 NSCLC; -19.1% (active) with NCI-H460 lung; -40.4% (active) in the assay on HOP-92 NSCLC. Further, the growth is -5.65% (active) in the assay with NCI-H522 lung; 6.14% (active) with A549/ATCC NSCLC; 6.12% (active) in the assay with 786-0 renal; -25.3% (active) in the assay on COLO 205 colon; 10.7% with DU-145 prostate; 2.4% (active) with K-562 leukemia. For the same compound, the growth in the assay on MALME-3M melanoma is -22.4% (active); in the assay on MDA-MB-231 breast it was -29.5% (active); in the assay on RXF 393 renal, -21.5% (active); in the assay with SF-268 CNS, 15.5%; in the assay with SF-295 CNS, -20.9% (active); in the assay on SF-539 CNS, 11.8%. Moreover, the growth with UACC-257 melanoma was 2.98% (active); in the assay with M14 melanoma, -7.46% (active).
`O=C1c2cc3c(cc2-c2c1c1ccc(F)cc1c(=O)n2CCCN1CCOCC1)OCO3`: the growth was 40.6% with NCI-H23 lung; 20.4% in the assay on NCI-H226 lung; 79.8% with NCI-H322M lung; 18.9% in the assay on HOP-62 NSCLC; 14.1% in the assay on NCI-H460 lung; 68.4% in the assay with HOP-92 NSCLC. The growth was 25.5% in the assay with NCI-H522 lung; 33.8% in the assay with A549/ATCC NSCLC; 24.1% in the assay with 786-0 renal; 55.1% in the assay with COLO 205 colon; 28.4% in the assay on DU-145 prostate; 41.6% with K-562 leukemia. For the same compound, the growth in the assay with MALME-3M melanoma was 101%; in the assay with MDA-MB-231 breast it was 105%; with RXF 393 renal, 70.6%; in the assay on SF-268 CNS, 43.3%; with SF-295 CNS, 21.7%; with SF-539 CNS, 11.2%. In addition, the growth in the assay on UACC-257 melanoma is 62.7%.
Take `COc1cc(/C=N/Nc2ncnc3c2c(C)nn3-c2ccc(F)cc2)ccc1O`: the growth in the assay on NCI-H23 lung is 90.6%; in the assay with NCI-H226 lung, 102%; in the assay on NCI-H322M lung, 85.6%; in the assay on HOP-62 NSCLC, 106%; in the assay on NCI-H460 lung, 88.1%; in the assay on HOP-92 NSCLC, 60.5%. Further, the growth with NCI-H522 lung was 72.9%; with A549/ATCC NSCLC, 97.6%; in the assay with 786-0 renal, 88.6%; in the assay on COLO 205 colon it was 104%; with DU-145 prostate, 87.6%; in the assay on K-562 leukemia, 75.8%. In addition, the growth with MALME-3M melanoma was 112%; in the assay on MDA-MB-231 breast, 84.5%; with RXF 393 renal, 95.1%; with SF-268 CNS, 71%; with SF-295 CNS, 106%; in the assay with SF-539 CNS, 96.2%. Moreover, in the assay on UACC-257 melanoma, the growth is 114%.
